Data published in PubChem BioAssay AID1626 (SRMLSC, 2009).
The campaign covered roughly 220,000 compounds. About 2,000 (0.91%) were called active. Not shown: some 2% with an inconclusive outcome. Cut-off read from the data, not from the text of the source: inconclusive = inhibition above about 80% without an active follow-up result; inactive = below that; test concentration not stated here. Only a sample is shown. Results with a measured potency or affinity are listed apart.

Assay: M. tuberculosis H37Rv growth inhibitors, H37Rv strain (AID 1626);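 note: bacteria incubated seven days before Alamar blue readout; 0% = bacteria only wells and 100% = bacteria with antibiotic wells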
Settings: stronger effect = higher value, concentration not given here

| SMILES | inhibition |
| --- | --- |
| c1ccc(Oc2ccc(-c3ccnc4nc(N5CCN(c6ccccc6)CC5)nn34)cc2)cc1 | 20.8% (inactive) |
| c1ccc(-c2ccnc3nc(N4CCN(c5ccccc5)CC4)nn23)cc1 | 6.16% (inactive) |
| CNC(=S)NNC(=O)c1sccc1OCc1ccc(Cl)cc1Cl | -2.33% (inactive) |
| N#CC1CCN(c2ncccc2[N+](=O)[O-])CC1 | -9.15% (inactive) |
| COc1ccc(OC)c(-c2cc(C3CCN(c4ncccc4[N+](=O)[O-])CC3)[nH]n2)c1 | -8.76% (inactive) |
| Cc1nnc(SCc2nc3ccccc3c(=O)n2-c2ccccc2Cl)n1N | 2.11% (inactive) |
| Cc1cccc(C)c1NC(=O)c1c(C)nn(-c2ccccc2)c1Cl | -2.35% (inactive) |
| O=C(O)CSc1ccnc2cc(Cl)ccc12 | 3.22% (inactive) |
| CCN(CC)C(=O)Oc1ccnc2cc(Cl)ccc12 | 2.84% (inactive) |
| O=C(COc1ccccc1Cl)Nc1ccc2c(c1)OCCO2 | 5.61% (inactive) |
| CCc1ccccc1NC(=O)c1cc(C2CC2)on1 | 8.45% (inactive) |
| COC(=O)c1ccccc1NC(=O)c1cc(C2CC2)on1 | 4.32% (inactive) |
| COc1ccc(-c2csc(N3C(=O)C4C5c6ccccc6C(c6ccccc65)C4C3=O)n2)cc1 (stereo not drawn) | 49% (inactive) |
| CCc1c(C#N)c(SCCC(=O)Nc2ccc(F)cc2)nc2c1C(=O)CC(C)(C)C2 | 6.22% (inactive) |
| O=C(NC1CC1)c1cc2c(F)cccc2s1 | -6.42% (inactive) |
| O=C(c1c(F)cccc1F)N1CCCC1 | -1.31% (inactive) |
| COc1ccc(C(=O)OC(C(=O)c2ccc(C)cc2)c2ccccc2)cc1 (stereo not drawn) | 9.22% (inactive) |
| C/C(=N/NC(=O)c1cc(-c2ccc(Cl)s2)[nH]n1)c1ccco1 | 40.6% (inactive) |
| CC1(C)CC(=O)C=C(c2cccc3c2oc2ccccc23)C1 | 8.8% (inactive) |
| COC(=O)[C@@H]1C[C@H]1[C@@H](NS(=O)(=O)c1ccccc1)c1ccccc1 | -5.22% (inactive) |
| C/C(=N\N=C(/N)SC1CC(=O)N(c2ccccc2)C1=O)c1cccs1 (stereo not drawn) | 3.4% (inactive) |
| C/C(=N\N=C(/N)SC1CC(=O)N(c2ccc(Cl)cc2)C1=O)c1cccs1 (stereo not drawn) | 64.5% (inactive) |
| CC(O)/C=C/c1ccc2ccccc2n1 (stereo not drawn) | 10.2% (inactive) |
| COC(=O)CNC(=O)COC(=O)/C=C/c1ccc2ccccc2n1 | 61.8% (inactive) |

| SMILES | inhibition |
| --- | --- |
| CN(C(=O)COC(=O)/C=C/c1ccc2ccccc2n1)C1CCS(=O)(=O)C1 (stereo not drawn) | 14.9% (inactive) |
| O=C(O)/C=C/c1ccc2ccccc2n1 | -1.78% (inactive) |
| COc1cc(NC(=O)C2CC(=O)NC3=C2C(=O)CCC3)cc(OC)c1 (stereo not drawn) | -7.6% (inactive) |
| CC(=O)O[C@]1(c2ccccc2)CCN(C)[C@H]2CCCC[C@@H]21 | -5.42% (inactive) |
| Cc1ccc(Cn2nnc3c(=O)n(CC(=O)c4ccccc4)cnc32)cc1 | 4.84% (inactive) |
| CC(=O)N1C(=O)N(C)C2C1N(C)C(=O)N2C(C)=O (stereo not drawn) | -8.79% (inactive) |
| C=CCOC(=O)C1=C(C)NC(=S)C(C#N)(CC=C)C1c1ccccc1Cl (stereo not drawn) | -0.05% (inactive) |
| Cc1ccc(S(=O)(=O)/N=C(\N)Nc2nc(C)c3ccccc3n2)cc1 | 9.4% (inactive) |
| Cc1ccc2c(C)nc(N/C(N)=N/S(=O)(=O)c3ccc([N+](=O)[O-])cc3)nc2c1 | 13% (inactive) |
| CCCOc1ccc(N2C(=O)CC(SC(=N)N3N=C(c4ccccc4)CC3c3ccccc3)C2=O)cc1 (stereo not drawn) | 75.6% (inactive) |
| CCN(CC)S(=O)(=O)c1ccc(NC(=O)C(C)N(c2ccccc2)S(C)(=O)=O)cc1 (stereo not drawn) | -1.18% (inactive) |
| Cc1cccc(-c2nsc(SCC(=O)Nc3cc(C)on3)n2)c1 | 70.6% (inactive) |
| CCc1ccc2nc(-c3cccc(C)c3)nc(SCC(=O)NCC3CCCO3)c2c1 (stereo not drawn) | -13% (inactive) |
| COc1ccc(-c2nnc3ccc(SCC(=O)NCC4CCCO4)nn23)cc1 (stereo not drawn) | -3.46% (inactive) |
| COc1ccc(-c2nnc(SCC(=O)NCC3CCCO3)n2C)cc1 (stereo not drawn) | -4.37% (inactive) |
| Cc1cc(NS(=O)(=O)c2ccccc2)n(-c2ccccc2)n1 | -2.44% (inactive) |
| CCC(=O)N1CCc2cc(S(=O)(=O)NCCC(=O)N3CCN(c4ccccn4)CC3)ccc21 | -5.78% (inactive) |
| COc1cc(/C=N/NC(=O)COc2ccccc2[N+](=O)[O-])ccc1OC(=O)c1ccco1 | 4.21% (inactive) |
| Cn1ccnc1SCC(=O)Nc1ccc(Oc2ccccc2)cc1 | 3.6% (inactive) |
| CCCN1CCN(CCCNC(=O)C2CCN(c3nnc(-n4cccc4)s3)CC2)CC1 | -6.41% (inactive) |
| NC(=O)CSc1nc(-c2ccccc2Cl)ns1 | -12.5% (inactive) |
| O=C(CSc1nc(-c2ccccc2Cl)ns1)NCc1ccco1 | 24.3% (inactive) |
| COc1ccc(-n2c(C)cc(SC)c(C(C)=O)c2=S)cc1 | 1.47% (inactive) |
| CC(Sc1nnnn1-c1ccccc1)C(=O)Nc1ccc(Cl)cn1 (stereo not drawn) | -7.65% (inactive) |

| SMILES | inhibition |
| --- | --- |
| CC(Sc1nncn1C)C(=O)Nc1ccc(Cl)cn1 (stereo not drawn) | 4.99% (inactive) |
| Cc1nn(-c2ccc([N+](=O)[O-])cc2)c2c1C(c1cccc(Br)c1)N1C(=N2)C(=O)Nc2ccccc21 (stereo not drawn) | 73% (inactive) |
| Cc1nn(-c2ccccc2)c2c1C(c1ccc(Cl)cc1)N(c1ccccc1)C(=O)N2 (stereo not drawn) | 63.4% (inactive) |
| COc1cccc(C2c3c(C)nn(-c4ccc([N+](=O)[O-])cc4)c3N=C3C(=O)Nc4ccccc4N32)c1 (stereo not drawn) | 72.8% (inactive) |
| Cc1nn(-c2ccccc2)c2c1C(c1ccc([N+](=O)[O-])cc1)C(C#N)=C(N)O2 (stereo not drawn) | -9.83% (inactive) |
| Cc1c(NC(=O)C(C)OC(=O)COc2cccc3c2OC(C)(C)C3)c(=O)n(-c2ccccc2)n1C (stereo not drawn) | 0.88% (inactive) |
| COCCNC(=O)COC(=O)c1ccc(OCC(=O)Nc2ccccc2OC)c(OC)c1 | 2.52% (inactive) |
| CCC1(C)CC(C(N)=S)CCO1 (stereo not drawn) | 7.13% (inactive) |
| CCOC(=O)c1ccc(CSc2nnc(C)n2N)o1 | 1.16% (inactive) |
| NC(=O)C[C@H]1NC(=O)[C@H](CCC(=O)O)NC(=O)c2cc([N+](=O)[O-])cc(I)c2NCCC[C@@H](C(N)=O)NC1=O | 3.24% (inactive) |
| COc1ccc(Nc2ccnc3ccccc23)cc1 | 9.05% (inactive) |
| Oc1ccc(Nc2ccnc3cc(Cl)ccc23)cc1 | -0.59% (inactive) |
| c1ccc2cc3c(NCCN4CCOCC4)ccnc3cc2c1 | 3.77% (inactive) |
| c1ccc(CCNc2ncnc3ccccc23)cc1 | -6.97% (inactive) |
| Cc1c(C(=O)NCc2ccccc2Cl)oc2c1C(=O)CCC2 | -3.25% (inactive) |
| CCCCn1nc2cc(C(=O)NCc3cc(C(F)(F)F)cc(C(F)(F)F)c3)ccc2c1OC | -4.51% (inactive) |
| O=C(NC1CCCCC1)c1ccc(Cn2cc(Cl)cn2)cc1 | 0.85% (inactive) |
| CC(=O)Nc1ccc(NC(=O)c2ccc(Cl)nc2)cc1 | 3.97% (inactive) |
| CCCSc1ccc(C(=O)Nc2ccc(F)cc2F)cn1 | 72.4% (inactive) |
| N=C1/C(=C/c2cccn2-c2ccc([N+](=O)[O-])cc2)C(=O)N=C2SC=CN12 | -5.89% (inactive) |
| N=C1/C(=C/c2cccn2-c2cccc([N+](=O)[O-])c2)C(=O)N=C2SC=CN12 | -11.3% (inactive) |
| Cc1ccc2cc(CN(CC3CCCO3)C(=O)C(C)C)c(=O)[nH]c2c1 (stereo not drawn) | -3.77% (inactive) |
| CCCCCCCCCCCCCCCC[n+]1cccc(C(=O)N(CC)CC)c1 | 5.29% (inactive) |
| C=C(C)Cn1c(=O)c(NC(=O)c2ccccc2)c2n(c1=S)CCC2 | -3.38% (inactive) |

| SMILES | inhibition |
| --- | --- |
| O=C(NCCCN1CCOCC1)c1cccnc1SCc1ccccc1Cl | -2.04% (inactive) |
| CCN(CC)CCN(Cc1cc2ccc(C)c(C)c2[nH]c1=O)C(=S)NCc1ccco1 | -6.4% (inactive) |
| O=[N+]([O-])c1ccc(COc2ccc(-c3[nH]ncc3-c3ccccc3)c(O)c2)cc1 | 11.9% (inactive) |
| COc1ccc(-c2cn[nH]c2-c2ccc(OCc3ccc([N+](=O)[O-])cc3)cc2O)cc1 | 9.69% (inactive) |
| Cc1ccc(SCc2ccc(C(=O)N3CCCCC3)cc2)cc1 | 4.74% (inactive) |
| COC(=O)CCCCC1SCC(NC(=O)c2ccccc2)C1OC(C)=O (stereo not drawn) | -1.97% (inactive) |
| COC(=O)/C(=C\Nc1ccc(OC)cc1)NC(=O)c1ccc(Cl)cc1Cl | 46.4% (inactive) |
| NS(=O)(=O)c1ccc(NC(=O)/C=C/c2cccs2)cc1 | -2.49% (inactive) |
| CCCOC(=O)c1ccc(NS(=O)(=O)c2cccs2)cc1 | 8.32% (inactive) |
| O=C(/C=C/c1cccs1)Nc1ccncc1 | -3.31% (inactive) |
| CCN(CC)CCOC(=O)c1ccc(NC(=O)/C=C/c2cccs2)cc1 | -0.83% (inactive) |
| CC(=O)Nc1ccc(N(C(=O)c2ccco2)C(C(=O)NC2CCCC2)c2cccs2)cc1 (stereo not drawn) | -12.6% (inactive) |
| O=C(O)c1cc([N+](=O)[O-])ccc1Nc1ccccc1 | 0.55% (inactive) |
| CCOC(=O)C1=C(C)N(Cc2ccccc2)C(=O)NC1c1ccccc1OS(=O)(=O)c1ccccc1[N+](=O)[O-] (stereo not drawn) | 1.38% (inactive) |
| CCNC(=O)CN(C1CCCCC1)S(C)(=O)=O | -1.63% (inactive) |
| Cc1cc(N2CCN(C(=O)c3ccco3)CC2)n2ncnc2n1 | 0.62% (inactive) |
| O=C(Nc1ccc(Cl)c(Cl)c1)Oc1ccc(NC(=O)c2ccco2)cc1 | 61.8% (inactive) |
| CCc1ccc(C(C)NC(=O)Cc2ccc(F)cc2)cc1 (stereo not drawn) | 9.96% (inactive) |
| COCCCn1c(-c2ccccc2)nc2ccccc2c1=O | 5.89% (inactive) |
| CCOC(=O)Cn1c(-c2ccccc2)nc2ccccc2c1=O | 45.8% (inactive) |
| CCCNS(=O)(=O)c1ccc(OCC(=O)Nc2ccc3c(c2)OCO3)cc1 | -3.44% (inactive) |
